# Measurements from PubChem BioAssay (NCATS).
# Inconclusive results are not listed. The source made the active and inactive calls. Calls come from the whole dose curve; as a rule, active = well fitted cell-killing curve with a large enough effect; inconclusive = small, poorly fitted or top-dose-only effect; inactive = flat fitted curve, though single readings scatter.
# Test: Cell Viability - LYMP1-002 - Assay at 16 hr (AID 948);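 note: 0% = DMSO alone and full effect = 92 µM tetraoctylammonium bromide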
# Conditions: LYMP1-002 lymphoblastoid cell viability; series mostly up to 92.2 µM; activity change, negative = cytotoxicity: at the top concentration
# Excerpt: NIH Chemical Genomics Center [NCGC]
# NIH Molecular Libraries Screening Centers Network [MLSCN]
# National Institutes of Environmental Health Sciences [NIEHS]
# National Toxicology Program [NTP]
# We have developed a 1536-well cell-based assay for quantitative high throughput screening (qHTS) against a number of cell lines to determine in vitro cytotoxicity of small molecules. This particular assay uses a human lymphoblastoid cell line (LYMP1-002) purchased from Coriell Institute for Medical Research.
# NCGC Assay Protocol Summary:
# The CellTiter-Glo luminescent cell viability assay (Promega) is a homogeneous method to measure the number of viable cells in culture. The end point readout of this assay is based on quantitation of intracellular ATP, an indicator of metabolic activity, using the luciferase reaction. Luciferase catalyzes the oxidation of beetle Luciferin to oxyluciferin and light in the presence of ATP. The luminescent signal is proportional to amount of ATP present.
# Using the CellTiter-Glo luminescent cell viability assay, the amount of cellular ATP was measured in the lymphoblastoid cell line with complete culture medium following compound treatment for 16 hours. The assay was performed in opaque white Kalypsys 1536-well plates. In the screen, tetraoctylammonium bromide was used as positive control. Library compounds were measured for their ability to cause acute toxicity in the cell line, as reflected by a decrease in intracellular ATP levels, in a concentration-dependent manner. […] AC50 values were determined from concentration-response data modeled with the standard Hill equation.
# qHTS protocol for CellTiter Glo lymphoblastoid cellular assay
# [Step] [Parameter] [Value] [Description]
# 1. Reagent; 5 uL; 2500 lymphoblastoid cells/well
# 2. Time; 5 hr; 37 C incubation
# 4. Controls; 23 nL; Tetraoctylammonium bromide 6.4pM to 92 uM
# 5. Time; 16 hr; 37 C incubation
# 6. Reagent; 5 uL; CellTiter Glo reagent
# 7. Time; 30 min; Room Temperature
# 8. Detection; Luminescence; Viewlux plate reader
# Keywords: cell viability, cytotoxicity, lymphoblastoid cell line, luminescence, NTPHTS, NTPHTS_NCGC, NIEHS, DSSTox, MLSMR, MLSCN, NIH Roadmap, qHTS, NCGC
row,SMILES,"activity change, negative = cytotoxicity"
1,CCCCCC(N)=O,-7.29% (inactive)
2,O=C1C(c2[nH]c3ccccc3c2O)=Nc2ccccc21,-5.33% (inactive)
3,Nc1ccc(S(=O)(=O)c2ccc(N)cc2)cc1,-7.3% (inactive)
4,O=C(O)CCCCC1CCSS1 (configuration not stated),-0.98% (inactive)
5,CCCCOC(=O)c1ccc(N)cc1,-6.32% (inactive)
6,CC1CC(OC(=O)c2ccccc2O)CC(C)(C)C1 (configuration not stated),-4.97% (inactive)
7,CC(=O)Nc1cccc(O)c1,1.53% (inactive)
8,O=C1c2cccc(O)c2C(=O)c2c(O)cccc21,-10.3% (inactive)
9,Cc1cc(C)nc(NS(=O)(=O)c2ccc(N)cc2)n1,-3.02% (inactive)
10,O=C(c1ccccc1)C(O)c1ccccc1 (configuration not stated),-4.13% (inactive)
11,CC(=O)NS(=O)(=O)c1ccc(N)cc1,-0.274% (inactive)
12,CC(=O)Nc1ccc(C(=O)O)cc1,-1.29% (inactive)
13,FC(F)(F)C(Cl)Br (configuration not stated),-2.7% (inactive)
14,CCCC(O)C(CC)CO (configuration not stated),-9.31% (inactive)
15,CC(=O)Nc1ccccc1,0.859% (inactive)
16,CCCCCCCC(=O)OCC(COC(=O)CCCCCCC)OC(=O)CCCCCCC,-0.236% (inactive)
17,CC(=O)OCC(COC(C)=O)OC(C)=O,-4.08% (inactive)
18,Cc1c(N(C)C)c(=O)n(-c2ccccc2)n1C,-6.37% (inactive)
19,COc1ccc(O)cc1,-3.38% (inactive)
20,C=CCNC(N)=S,-1.62% (inactive)
21,Cc1cc(=O)[nH]c(=S)[nH]1,3.38% (inactive)
22,CCN(CC)C(=O)c1cccc(C)c1,-4.86% (inactive)
